About 25,000 (6.9%) of roughly 360,000 compounds were called active. Inconclusive results (about 9%) are left out. Only a selection was taken, and actives are over-represented in it overall. Values without a mark were called inactive. Calls follow the shape of the dose curve; as a rule, active = well fitted inhibition curve with a large enough effect; inconclusive = small, poorly fitted or top-dose-only effect; inactive = flat fitted curve, though single readings scatter.
Biological target: Luciferin 4-monooxygenase (Photinus pyralis) (UniProt P08659)
Assay: qHTS profiling assay for firefly luciferase inhibitor/activator using purifed enzyme and Km concentrations of substrates (counterscreen for miR-21 project); also: nearly all actives have a fitted effect of over 55% in size;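 as to activity change, negative = inhibition: plate controls were vehicle for no effect and reference inhibitor for full effect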
Details: purified FLuc, luminescence inhibition; series mostly up to 57.5 µM; activity change, negative = inhibition: at the top concentration
Procedure, shortened: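 Purified P. pyralis luciferase (10nM final) with 10uM D-luciferin and 10uM ATP (Km levels) in 50mM Tris acetate pH 7.5, 10mM Mg acetate, 0.01% Tween-20, 0.05% BSA; qHTS 6-point titration, ~60 µM downward; luminescence read.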
Potency is read from the fitted curve at half-maximal effect.

Sequence of Luciferin 4-monooxygenase (Photinus pyralis) (P08659 whole entry, looked up): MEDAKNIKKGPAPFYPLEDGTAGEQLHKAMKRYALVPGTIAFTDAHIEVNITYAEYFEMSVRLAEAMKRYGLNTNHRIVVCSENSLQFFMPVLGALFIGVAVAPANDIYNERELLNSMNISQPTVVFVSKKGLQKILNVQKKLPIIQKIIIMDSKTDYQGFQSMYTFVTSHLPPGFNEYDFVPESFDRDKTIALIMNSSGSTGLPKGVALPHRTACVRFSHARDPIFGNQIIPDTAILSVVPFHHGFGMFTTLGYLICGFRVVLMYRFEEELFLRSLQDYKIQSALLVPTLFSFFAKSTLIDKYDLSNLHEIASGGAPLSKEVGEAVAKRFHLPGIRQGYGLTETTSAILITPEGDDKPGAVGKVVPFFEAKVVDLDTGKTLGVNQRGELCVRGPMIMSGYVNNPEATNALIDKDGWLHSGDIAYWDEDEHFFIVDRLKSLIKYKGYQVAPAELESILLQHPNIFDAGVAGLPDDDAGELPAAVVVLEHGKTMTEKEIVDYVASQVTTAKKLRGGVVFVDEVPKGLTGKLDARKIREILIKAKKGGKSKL

| Structure (SMILES) | activity change, negative = inhibition | Potency |
| --- | --- | --- |
| CCOC(=O)c1c(/N=C/C2C(=O)CC(C)(C)CC2=O)sc(C)c1C | 3.4% | – |
| CCOC(=O)c1oc2ccccc2c1NC(=O)c1cccs1 | 13.2% | – |
| COC(=O)N/N=C/c1ccc(/C=N/NC(=O)OC)cc1 | -3.29% | – |
| Cc1ccc(CSc2nc(-c3ccccc3)c(C#N)c(=O)[nH]2)cc1 | -1.34% | – |
| COc1cc(/C=N/NC(=O)c2ccoc2C)ccc1OCCN1CCCCC1 | -1.73% | – |
| Cc1ccc(C(=O)CSc2nc3ccccc3c(=O)n2N)o1 | – | 12 µM (active) |
| CNC(=O)c1ccc(-c2nc(CN3CCc4ccccc43)c(C)o2)cc1 | -0.293% | – |
| CCN(CC)c1ccc(C(=O)Nn2c(C)nc3ccccc3c2=O)cc1 | -4.86% | – |
| COCCNC(=O)CSc1c(C)cnc2c1c(=O)n(C)c(=O)n2C | -1.51% | – |
| O=C(O)Cc1ccc(NCc2ccccc2Cl)cc1 | – | 7.57 µM (active) |
| Brc1ccc(C2CC(c3ccccc3)=Nc3ccccc3N2)cc1 (stereo not given) | – | 26.9 µM (active) |
| CCOc1ccc(NC(=O)c2cc(S(=O)(=O)N3CCCC3)c[nH]2)cc1 | -4.94% | – |
| O=C(OCc1ccc([N+](=O)[O-])cc1)c1ccccn1 | -0.663% | – |
| CC(NS(=O)(=O)c1ccc(Cl)cc1)C(=O)Nc1ccc2c(c1)OCCO2 (stereo not given) | 0.952% | – |
| Cc1ccc(S(=O)(=O)CCC(=O)OCC(=O)N(C)C2CCS(=O)(=O)C2)cc1 (stereo not given) | 0.78% | – |
| COc1ccc(/C=N/Nc2nc(-c3ccc(C)cc3)c(C#N)c(=O)[nH]2)cc1 | 2.09% | – |
| CC(=O)c1cccc(NC(=O)CSc2nc3c(c(=O)[nH]2)CCC3)c1 | -13.1% | – |
| COc1cccc(NC(=O)N2C3CCCC2CC(NC(C)=O)C3)c1 (stereo not given) | 0.0264% | – |
| Cc1ccc(-c2nc(SCc3ccc(Br)cc3)n3[nH]c(=O)cc3n2)cc1 | -10.4% | – |
| O=[N+]([O-])c1ccc2oc(-c3cccc(O)c3)nc2c1 | – | 2.13 µM (active) |
| CCC(=O)N1CCCc2ccccc21 | -1.02% | – |
| CC1(NC(=O)CCS(=O)(=O)c2ccc(Cl)cc2)CCS(=O)(=O)C1 (stereo not given) | 1.48% | – |
| O=C(Nc1sc2c(c1C(=O)O)CCC2)c1ccccc1F | – | 26.9 µM (active) |
| O=C(NCCCn1ccnc1)c1cc2c(s1)CCCC2 | -19.1% | – |
| O=C1c2cccnc2C(Nc2ccc(S(=O)(=O)N3CCCCCC3)cc2)N1Cc1ccccc1 (stereo not given) | -6.21% | – |

| Structure (SMILES) | activity change, negative = inhibition | Potency |
| --- | --- | --- |
| O=C(CCc1ccccc1)Nc1cccc(-c2nnc(-c3ccco3)o2)c1 | -2.35% | – |
| O=C(COc1ccccc1)Nc1nonc1NC(=O)COc1ccccc1 | – | 7.57 µM (active) |
| O=C(CSc1ncn[nH]1)Nc1nc(-c2cccc([N+](=O)[O-])c2)cs1 | -12.7% | – |
| COc1cccc(OCC(O)CNC(=O)c2oc3c(C)c(C)ccc3c2C)c1 (stereo not given) | -0.457% | – |
| CCOc1ccc(-n2c(SCC(=O)NCc3ccccc3)nc3n[nH]c(C)c3c2=N)cc1 | -0.652% | – |
| Nc1ccc(-c2nnc(-c3ccccc3)o2)cc1 | – | 19 µM (active) |
| O=C(COC(=O)c1n[nH]c2ccccc12)NCc1ccccc1 | -11.5% | – |
| CC1CCCN(c2cc3c(cc2F)c(=O)c(S(=O)(=O)c2cccc(Cl)c2)cn3Cc2ccccc2)C1 (stereo not given) | 1.02% | – |
| CCOc1cc(/C=N/NC(=O)CN2CCCCC2)ccc1O | 3.39% | – |
| CC(=O)c1ccc(NC(=O)c2nc(-c3ccc(C)cc3)n3c2CCCCC3)cc1 | -5.49% | – |
| CNS(=O)(=O)c1cccc(C(=O)OCCCC(=O)c2ccccc2)c1 | -3.76% | – |
| Cc1ccc(CSc2nc3[nH]ncc3c(=O)[nH]2)cc1 | – | 13.5 µM (active) |
| O=C(Oc1cccc(NC2=NS(=O)(=O)c3ccccc32)c1)c1ccncc1 | – | 26.9 µM (active) |
| Cc1cc(Nc2ccc(N3CCOCC3)cc2)c2cccc(C)c2n1 | -2.45% | – |
| COc1ccccc1CCNC(=O)c1cccn1-c1nnc(N2CCCCC2)s1 | -13.9% | – |
| Brc1ccc2nc(N3CCCC3)sc2c1 | – | 7.57 µM (active) |
| COc1ccc([C@H]2CC(=O)C=C(/C=C/c3ccc(Cl)cc3)C2)cc1 | -16.9% | – |
| O=C(Nc1cccc(Cl)c1)c1csnn1 | -14.4% | – |
| CCC1C=C(c2ccccc2)C=CN=C1N(CC)CC (stereo not given) | 0.24% | – |
| Nc1c(N(Cc2ccco2)C(=O)c2cccc(F)c2)c(=O)[nH]c(=O)n1Cc1ccccc1 | 2.26% | – |
| CCN1CCN(c2ncc3c(n2)CC(c2ccccc2O)CC3=O)CC1 (stereo not given) | 2.06% | – |
| Cc1ccccc1CS(=O)(=O)CC1Nc2ccc(C(=O)NCc3ccc(Cl)cc3)cc2NC1=O (stereo not given) | 3.69% | – |
| CCC(=O)N1c2ccccc2CC1C(=O)N1CCN(c2cccc(OC)c2)CC1 (stereo not given) | 1.83% | – |
| Cc1ccc(OCCOc2cccc(/C=N/NC(N)=O)c2)cc1 | -15.1% | – |
| CCOc1ccc(N2C(=O)CSC2=NC#N)cc1 | -1.46% | – |

— PubChem BioAssay AID588342 (National Center for Advancing Translational Sciences (NCATS), 2011)
